We go through 12 compounds from PubChem BioAssay (EPA / NIEHS).

Active and inactive are the calls of the source. The calls were made as follows: active = hit-call score of the fitted dose curve at least 0.9, where 1 is the maximum; inactive = score below 0.9.

The test in a line: CCTE_Mundy_HCI_Cortical_Synap_Neur_Matur_CellBodySpotCount: CCTE's Synaptogenesis and Neurite Maturation Assay in rat cortical cells for Cell Body Spot Count, Mundy Lab (AID 2284223). How it is done: CCTE_Mundy_HCI_Cortical_Synap&Neurite_Matur is a multiplexed, cell-based-readout assay that uses rat primary cortical cells with measurements taken at 288.33 hours after chemical dosing in a microplate: 96-well plate.CCTE_Mundy_HCI_Cortical_Synap_Neur_Matur_CellBodySpotCount is one of eight components of the CCTE_Mundy_HCI_Cortical_Synap&Neurite_Matur assay. It measures synaptogenesis and neurite maturation related to number of cell body-associated synapses (synaptophysin puncta) per neuron using High Content Imaging of fluorescently labelled markers.[…] Using a type of morphology reporter, loss -of-signal activity can be used to understand developmental effects.
Cells are plated onto 96 well plates and allowed 2 hr for attachment to the substrate. At days in vitro (DIV) 5, Cytosine Arabinoside (AraC) is added to arrest glial cell growth. Chemicals are dosed and a media change is performed at DIV 7 of differentiation and is continued through DIV 12 when the experiment is terminated. Cells are fixed with […] and Hoechst Dye. Cells are stained using Millipore Mouse anti-MAP2MAB3418 (1:800) and Millipore Rabbit anti-Synaptophysinsc-1750 (1:250) primary antibodies and Alexa Fluor-488 goat anti-mouse and AlexaFluor-546 goat anti-rabbit secondary antibodies to label neuronal cell nuclei, synapses and neurites. A Cellomics ArrayScan VTi HCS Reader is used for automated image acquisition and analysis of neurite outgrowth.
Regarding `OCCOCCO`, the compound was classed as inactive.

In the case of `CC(C)(C)C(O)(CCc1ccc(Cl)cc1)Cn1cncn1` (configuration not stated), the outcome was inactive.

In the case of `CNC(=O)Oc1cccc2c1OC(C)(C)C2`, the result was inactive.

As for `CCCCOC(=O)c1ccccc1C(=O)OCc1ccccc1`, the compound was called inactive.

As for `CC(C)COC(=O)c1ccccc1C(=O)OCC(C)C`, the AC50 (usually the midpoint of the concentration-response curve, whichever way the signal moves) was 83.8 µM (active).

`ClC1=C(Cl)C2(Cl)C3C(Cl)C=CC3C1(Cl)C2(Cl)Cl` (configuration not stated): the AC50 was 12.4 µM (active).

With `Nc1cc(Cl)cc(C(=O)O)c1Cl`, the compound was called inactive.

`COC(=O)Nc1nc2ccccc2[nH]1`: the compound was called inactive.

Consider `COP(=S)(OC)SCN1C(=O)c2ccccc2C1=O`, for which the call was inactive.

On to `CCC[CH2][Sn]([Cl])([CH2]CCC)[CH2]CCC`, for which the AC50 is 0.102 µM (active).

On to `[O-][Cl+]O`, for which the compound was classed as inactive.

Take `CN(C)[C@@H]1C(=O)C(C(N)=O)=C(O)[C@@]2(O)C(=O)C3=C(O)c4c(O)cccc4[C@@](C)(O)[C@H]3C[C@@H]12`: the result was inactive.
